Experimental data taken from PubChem BioAssay AID1159580 (chemical genetic matrix, 2015).
Screen size: about 5,500 compounds; about 2,000 (36%) were called active. Roughly 18% stayed inconclusive and do not appear here. Rule as the data show it: active = normalized growth mostly below about 0.91 (no sharp cut-off); inconclusive = no clear call, values can overlap the other calls; inactive = mostly above about 0.92. The list shows a part of the results.

Experiment: chemical genetic growth profiling, strain panel (AID 1159580);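 also: tested at 20 µM; growth read once vehicle control cultures reached saturation at 30 °C; 1 = growth at the plate median or of vehicle wells; lower values mean less growth of the strain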
Details: growth OD

Measured: normalized growth

CC(CCC(=O)O)[C@H]1CCC2C3CC[C@@H]4CCCC[C@]4(C)C3CC[C@@]21C (some centres undefined)
active: S. cerevisiae deletion strains, locus YNL183C, strain NPR1, hits give low values 1.11 [resistant]
inactive: S. cerevisiae deletion strains, locus YJR043C, strain POL32, hits give low values 1.02 | S. cerevisiae deletion strains, locus YJR066W, strain TOR1, hits give low values 1.06 | S. cerevisiae deletion strains, locus YJR075W, strain HOC1, hits give low values 0.999 | S. cerevisiae deletion strains, locus YKL009W, strain mrt4, hits give low values 0.95 | S. cerevisiae deletion strains, locus YKL068W, hits give low values 0.989 | S. cerevisiae deletion strains, locus YKL085W, strain MDH1 (second series), hits give low values 0.986 | S. cerevisiae deletion strains, locus YKL085W, strain MDH1, hits give low values 0.986 | S. cerevisiae deletion strains, locus YKL160W, strain elf1, hits give low values 1.02 | S. cerevisiae deletion strains, locus YKL190W, strain CNB1, hits give low values 0.998 | S. cerevisiae deletion strains, locus YKR001C, strain vps1, hits give low values 0.998 | S. cerevisiae deletion strains, locus YKR026C, strain gcn3, hits give low values 1.01 | S. cerevisiae deletion strains, locus YKR091W, strain srl3, hits give low values 1 | S. cerevisiae deletion strains, locus YLL001W, strain dnm1, hits give low values 1.01 | S. cerevisiae deletion strains, locus YLL026W, hits give low values 0.988 | S. cerevisiae deletion strains, locus YLL041C, strain sdh2, hits give low values 1 | S. cerevisiae deletion strains, locus YLR027C, strain aat2, hits give low values 0.995 | S. cerevisiae deletion strains, locus YLR039C, strain RIC1, hits give low values 1.05 | S. cerevisiae deletion strains, locus YLR058C, strain SHM2, hits give low values 0.999 | S. cerevisiae deletion strains, locus YLR102C, strain apc9, hits give low values 0.984 | S. cerevisiae deletion strains, locus YLR113W, strain HOG1, hits give low values 0.977 | S. cerevisiae deletion strains, locus YLR221C, strain rsa3, hits give low values 1.02 | S. cerevisiae deletion strains, locus YLR258W, strain gsy2, hits give low values 1 | S. cerevisiae deletion strains, locus YLR262C, strain YPT6 (second series), hits give low values 1.05 | S. cerevisiae deletion strains, locus YLR262C, strain YPT6, hits give low values 1.1 | S. cerevisiae deletion strains, locus YLR268W, strain sec22, hits give low values 0.979 | S. cerevisiae deletion strains, locus YLR320W, strain mms22, hits give low values 1.05 | S. cerevisiae deletion strains, locus YLR330W, strain CHS5, hits give low values 0.999 | S. cerevisiae deletion strains, locus YLR342W, strain FKS1 (second series), hits give low values 0.956 | S. cerevisiae deletion strains, locus YLR342W, strain FKS1, hits give low values 1.04 | S. cerevisiae deletion strains, locus YLR357W, strain rsc2, hits give low values 0.997 | S. cerevisiae deletion strains, locus YLR370C, strain arc18, hits give low values 1.01 | S. cerevisiae deletion strains, locus YLR371W, strain rom2, hits give low values 0.986 | S. cerevisiae deletion strains, locus YLR384C, strain iki3, hits give low values 1 | S. cerevisiae deletion strains, locus YLR418C, strain cdc73, hits give low values 0.975 | S. cerevisiae deletion strains, locus YML016C, strain PPZ1, hits give low values 1 | S. cerevisiae deletion strains, locus YML032C, strain rad52, hits give low values 0.992 | S. cerevisiae deletion strains, locus YML120C, strain ndi1, hits give low values 1.01 | S. cerevisiae deletion strains, locus YML124C, strain tub3, hits give low values 0.988 | S. cerevisiae deletion strains, locus YMR058W, strain fet3, hits give low values 1.01 | S. cerevisiae deletion strains, locus YMR078C, strain ctf18, hits give low values 1 | S. cerevisiae deletion strains, locus YMR125W, strain sto1, hits give low values 1.02 | S. cerevisiae deletion strains, locus YMR129W, hits give low values 1 | S. cerevisiae deletion strains, locus YMR205C, strain PFK2, hits give low values 1.03 | S. cerevisiae deletion strains, locus YMR223W, strain ubp8, hits give low values 0.994 | S. cerevisiae deletion strains, locus YMR231W, strain pep5, hits give low values 0.998 | S. cerevisiae deletion strains, locus YMR307W, strain GAS1, hits give low values 0.985 | S. cerevisiae deletion strains, locus YNL067W, strain RPL9B, hits give low values 1.02 | S. cerevisiae deletion strains, locus YNL071W, strain lat1, hits give low values 1.01 | S. cerevisiae deletion strains, locus YNL209W, strain ssb2, hits give low values 1.02 | S. cerevisiae deletion strains, locus YNL233W, strain BNI4, hits give low values 1.01 | S. cerevisiae deletion strains, locus YNL248C, strain rpa49, hits give low values 1.01 | S. cerevisiae deletion strains, locus YNL250W, strain rad50, hits give low values 0.982 | S. cerevisiae deletion strains, locus YNL271C, strain bni1, hits give low values 0.986 | S. cerevisiae deletion strains, locus YNL298W, strain CLA4, hits give low values 0.981 | S. cerevisiae deletion strains, locus YNL307C, strain MCK1, hits give low values 0.987 | S. cerevisiae deletion strains, locus YNL322C, strain KRE1 (second series), hits give low values 1.01 | S. cerevisiae deletion strains, locus YNL322C, strain KRE1, hits give low values 0.997 | S. cerevisiae deletion strains, locus YNR049C, strain mso1, hits give low values 0.998 | S. cerevisiae deletion strains, locus YNR052C, strain pop2, hits give low values 0.985 | S. cerevisiae deletion strains, locus YOL012C, strain htz1 1.54 | S. cerevisiae deletion strains, locus YOL147C, strain pex11, hits give low values 0.993 | S. cerevisiae deletion strains, locus YOR001W, strain rrp6, hits give low values 1.02 | S. cerevisiae deletion strains, locus YOR061W, strain CKA2, hits give low values 0.99 | S. cerevisiae deletion strains, locus YOR069W, strain VPS5, hits give low values 0.993 | S. cerevisiae deletion strains, locus YOR070C, strain gyp1, hits give low values 0.994 | S. cerevisiae deletion strains, locus YOR080W, strain dia2, hits give low values 0.998 | S. cerevisiae deletion strains, locus YOR083W, strain WHI5, hits give low values 1.02 | S. cerevisiae deletion strains, locus YOR106W, strain vam3, hits give low values 1.02 | S. cerevisiae deletion strains, locus YOR136W, strain idh2, hits give low values 0.986 | S. cerevisiae deletion strains, locus YOR144C, strain elg1, hits give low values 0.992 | S. cerevisiae deletion strains, locus YOR184W, strain ser1, hits give low values 0.992 | S. cerevisiae deletion strains, locus YOR231W, strain MKK1, hits give low values 0.969 | S. cerevisiae deletion strains, locus YOR265W, strain rbl2, hits give low values 1 | S. cerevisiae deletion strains, locus YOR270C, strain vph1, hits give low values 1.01 | S. cerevisiae deletion strains, locus YOR290C, strain snf2, hits give low values 1.01 | S. cerevisiae deletion strains, locus YOR316C, strain cot1, hits give low values 0.985 | S. cerevisiae deletion strains, locus YPL051W, strain arl3, hits give low values 1.01 | S. cerevisiae deletion strains, locus YPL055C, strain LGE1, hits give low values 0.991 | S. cerevisiae deletion strains, locus YPL078C, strain atp4, hits give low values 1.01 | S. cerevisiae deletion strains, locus YPL106C, strain sse1, hits give low values 1.03 | S. cerevisiae deletion strains, locus YPL240C, strain hsp82, hits give low values 0.998 | S. cerevisiae deletion strains, locus YPL256C, strain CLN2, hits give low values 0.94 | S. cerevisiae deletion strains, locus YPR119W, strain clb2, hits give low values 0.993 | S. cerevisiae deletion strains, locus YPR141C, strain kar3, hits give low values 0.986 | S. cerevisiae deletion strains, locus YPR163C, strain tif3, hits give low values 1.01 | S. cerevisiae deletion strains, locus YPR167C, strain met16, hits give low values 0.971 | S. cerevisiae deletion strains, strain wtn01, hits give low values 0.965 | S. cerevisiae strains, strain wild type, hits give low values 0.995
